PubChem BioAssay (NCI)
About 83,000 compounds went through this panel and 20% of them were active in at least one assay; those are over-represented in the sample as a whole.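 The endpoint reported here, percent growth, reads 100 for growth as untreated, 0 for no net growth and -100 for all cells dead.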 A number with no mark means an inactive call. The source made the active and inactive calls. How the source made its calls: active means growth percent below 10; inactive means the rest.

What follows are compounds tested on ACHN renal (assay: NCI-60 one-dose screen, 48 h (100 = growth as untreated, 0 = no growth, -100 = all killed)). Conditions: 10 µM unless noted.
Work on `O=S(=O)(Nc1cc(Sc2cccc3cccnc23)c(O)c2ccccc12)c1ccccc1` yielded a growth of 16.9%. For `CCOC(=O)c1nn(CC(O)c2ccccc2)c(NC(=O)Nc2cccc(F)c2)c1C` (centres undefined), the growth was 107%. With `Cn1ccc(=O)nc1` the growth was -4.04% (active). `CNCc1cccc2c1OCCOCCOCCNS(=O)(=O)c1ccc(cc1)-c1cnc(N)c(n1)C(=O)N2` gave a growth of 54.7%. `C=C(C)[C@@H]1CC[C@]2(C(=O)N3CCN(C)CC3)CC[C@]3(C)[C@H](CC[C@@H]4[C@@]5(C)CC[C@H](OC(=O)c6ccccc6C(=O)O)C(C)(C)[C@@H]5CC[C@]43C)[C@@H]12` showed a growth of 100%. `CCNc1ccc(-c2nc3ccccc3n3cccc23)cc1` gave a growth of 73.9%. With `CSc1nc(C)c([N+](=O)[O-])c(N)n1` the growth was 112%. `O=c1cc(-c2ccccc2)[nH]c2ncc(-c3ccc(F)cc3)n12` was tested, and the growth was 88.3%. With `N#Cc1cccc(C2C3=C(COC3=O)N(CCO)c3cc4c(cc32)OCO4)c1` (centres undefined) the growth was 39.2%. In the case of `COC(=O)c1nc(-c2ccccc2)oc1S(=O)(=O)NCC(c1ccc(Cl)cc1)N1CCOCC1` (centres undefined), the growth is reported as 64.7%. `CC1(C)CC[C@]2(C(=O)N[C@H](CO)Cc3ccccc3)CC[C@]3(C)C(=CC[C@@H]4[C@@]5(C)CCCNC(C)(C)[C@@H]5CC[C@]43C)[C@@H]2C1` showed a growth of 101%. Compound `COc1ccc(C(=O)Cn2c(C(=O)c3ccc(OC)cc3)nc3ccccc32)cc1` has a growth of 43.8%. `COc1ccc(C2=CC(c3cc(OC)c(OC)c(OC)c3)n3ncnc3N2)cc1` (centres undefined) showed a growth of 32.4%. `COc1ccc(C(=O)Cn2c(C(=O)c3ccc(Cl)cc3)nc3ccccc32)cc1` gave a growth of 65.5%.
